# Source: paper PMC7862700, “An all-to-all approach to the identification of sequence-specific readers for epigenetic DNA modifications on cytosine”
# How the values were obtained:
# Test in all cases: DAPPL (digital affinity profiling via proximity ligation, sequencing); 10 mM Tris-HCl pH 7.5, 50 mM NaCl, 1 mM DTT, 4% glycerol, room temperature, 30 min; GST-TFs on glutathione beads, 16-mer random dsDNA library, 0.1% formaldehyde crosslink after washing; high values mean tight binding
# FEV = target: T1, FEV (Homo sapiens, UniProt Q99581 1-238); conditions: protein: recombinant; tags: N-terminal GST; dsDNA, one strand shown
# T1 sequence: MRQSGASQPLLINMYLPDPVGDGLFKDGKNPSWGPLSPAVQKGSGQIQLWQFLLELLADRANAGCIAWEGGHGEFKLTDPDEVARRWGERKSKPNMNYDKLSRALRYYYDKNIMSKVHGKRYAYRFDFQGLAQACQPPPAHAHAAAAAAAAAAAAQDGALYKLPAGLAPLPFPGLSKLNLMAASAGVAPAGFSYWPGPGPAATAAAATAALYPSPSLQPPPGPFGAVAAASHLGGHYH
# In short: (§1)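 Binding signal is given per hexamer as its read frequency for a factor divided by its frequency in the tag-only sample. GST-fused human transcription factors were expressed in yeast, captured on glutathione beads, barcoded with DNA and pooled with that sample, then incubated with 200 nmole of a 16-mer random double-stranded DNA library in Tris/NaCl/DTT/glycerol buffer for 30 min at room temperature. The pools were then washed, crosslinked, proximity-ligated, amplified by PCR and sequenced on an Illumina NextSeq500.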
# ETV5 = ETV5 (Homo sapiens, UniProt P41161 1-510); conditions: protein: recombinant; tags: N-terminal GST; dsDNA, one strand shown
# Sequence of ETV5 (P41161 whole entry): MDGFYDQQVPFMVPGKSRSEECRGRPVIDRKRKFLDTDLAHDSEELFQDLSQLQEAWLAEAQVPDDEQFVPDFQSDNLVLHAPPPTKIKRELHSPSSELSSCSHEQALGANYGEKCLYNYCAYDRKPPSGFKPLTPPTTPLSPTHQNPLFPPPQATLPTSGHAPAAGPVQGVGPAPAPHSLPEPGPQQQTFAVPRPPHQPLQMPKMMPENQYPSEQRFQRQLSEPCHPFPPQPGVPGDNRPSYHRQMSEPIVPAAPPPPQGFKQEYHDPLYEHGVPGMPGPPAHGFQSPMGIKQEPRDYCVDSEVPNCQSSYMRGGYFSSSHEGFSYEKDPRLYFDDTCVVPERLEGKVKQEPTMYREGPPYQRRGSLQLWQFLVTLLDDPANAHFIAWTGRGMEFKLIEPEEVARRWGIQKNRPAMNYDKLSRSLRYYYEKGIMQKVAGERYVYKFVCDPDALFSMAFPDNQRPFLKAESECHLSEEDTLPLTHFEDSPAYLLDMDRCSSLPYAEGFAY
# In short: as §1
# HSF1 = HSF1 (Homo sapiens, UniProt Q00613 1-529); conditions: protein: recombinant; tags: N-terminal GST; chain copies: 3; dsDNA, one strand shown
# Sequence of HSF1 (Q00613 whole entry): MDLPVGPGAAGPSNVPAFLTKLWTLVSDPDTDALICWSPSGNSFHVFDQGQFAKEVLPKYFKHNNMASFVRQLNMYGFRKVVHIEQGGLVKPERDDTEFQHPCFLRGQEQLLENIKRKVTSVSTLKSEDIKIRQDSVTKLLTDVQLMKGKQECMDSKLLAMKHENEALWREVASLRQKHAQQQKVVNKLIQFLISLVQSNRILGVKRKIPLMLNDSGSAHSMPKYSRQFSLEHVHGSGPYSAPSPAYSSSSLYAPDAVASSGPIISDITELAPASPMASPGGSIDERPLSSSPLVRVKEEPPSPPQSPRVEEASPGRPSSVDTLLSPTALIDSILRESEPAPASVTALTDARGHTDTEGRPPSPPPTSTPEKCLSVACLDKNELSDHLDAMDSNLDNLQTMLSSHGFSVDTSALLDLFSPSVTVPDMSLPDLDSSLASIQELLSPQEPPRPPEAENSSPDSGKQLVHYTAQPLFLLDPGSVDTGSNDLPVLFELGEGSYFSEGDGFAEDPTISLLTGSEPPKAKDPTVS
# In short: as §1
# SPIC = target: T2, SPIC (Homo sapiens, UniProt Q8N5J4 1-248); conditions: protein: recombinant; tags: N-terminal GST; dsDNA, one strand shown
# T2 sequence: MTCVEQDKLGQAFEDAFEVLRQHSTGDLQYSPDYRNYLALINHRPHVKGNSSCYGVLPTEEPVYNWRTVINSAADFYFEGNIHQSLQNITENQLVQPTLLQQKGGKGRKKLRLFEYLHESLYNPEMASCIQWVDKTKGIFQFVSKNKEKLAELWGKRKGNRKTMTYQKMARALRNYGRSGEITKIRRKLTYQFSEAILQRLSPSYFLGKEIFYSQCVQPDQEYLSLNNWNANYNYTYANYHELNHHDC
# In short: as §1
# ELF4 = ELF4 (Homo sapiens, UniProt Q99607 1-663); conditions: protein: recombinant; tags: N-terminal GST; dsDNA, one strand shown
# Sequence of ELF4 (Q99607 whole entry): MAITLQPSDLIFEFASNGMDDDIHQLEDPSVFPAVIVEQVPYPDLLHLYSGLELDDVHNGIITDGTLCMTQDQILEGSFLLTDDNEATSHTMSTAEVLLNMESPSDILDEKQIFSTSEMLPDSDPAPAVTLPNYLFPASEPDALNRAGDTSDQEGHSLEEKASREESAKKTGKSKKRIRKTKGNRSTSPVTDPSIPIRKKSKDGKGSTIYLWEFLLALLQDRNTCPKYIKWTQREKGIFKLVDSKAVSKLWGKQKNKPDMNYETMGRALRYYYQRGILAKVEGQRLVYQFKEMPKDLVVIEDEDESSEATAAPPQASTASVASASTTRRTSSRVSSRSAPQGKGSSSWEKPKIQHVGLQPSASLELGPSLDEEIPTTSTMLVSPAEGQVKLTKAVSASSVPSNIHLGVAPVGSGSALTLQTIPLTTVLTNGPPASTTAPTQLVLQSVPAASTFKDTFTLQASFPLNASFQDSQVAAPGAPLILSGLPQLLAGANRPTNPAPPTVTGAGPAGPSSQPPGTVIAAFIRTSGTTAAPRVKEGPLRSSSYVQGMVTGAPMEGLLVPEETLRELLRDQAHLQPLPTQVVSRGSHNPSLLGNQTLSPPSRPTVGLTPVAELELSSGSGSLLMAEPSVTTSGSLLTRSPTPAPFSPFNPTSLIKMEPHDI
# In short: as §1
# ELK4 = target: T3, ELK4 (Homo sapiens, UniProt P28324-2 1-405); conditions: protein: recombinant; tags: N-terminal GST; dsDNA, one strand shown
# T3 sequence: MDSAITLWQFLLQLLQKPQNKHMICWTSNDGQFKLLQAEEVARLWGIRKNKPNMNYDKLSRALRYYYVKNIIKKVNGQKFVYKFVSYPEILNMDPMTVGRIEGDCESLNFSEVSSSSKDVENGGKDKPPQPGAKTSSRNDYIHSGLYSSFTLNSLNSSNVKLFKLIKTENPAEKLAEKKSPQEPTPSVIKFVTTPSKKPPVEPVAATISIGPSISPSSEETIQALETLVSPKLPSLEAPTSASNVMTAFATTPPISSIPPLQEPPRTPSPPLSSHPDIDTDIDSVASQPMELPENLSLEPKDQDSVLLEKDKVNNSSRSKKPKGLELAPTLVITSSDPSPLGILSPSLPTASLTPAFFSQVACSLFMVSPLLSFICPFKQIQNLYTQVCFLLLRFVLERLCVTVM
# In short: as §1
# ETV2 = target: T4, ETV2 (Homo sapiens, UniProt O00321 1-342); conditions: protein: recombinant; tags: N-terminal GST; dsDNA, one strand shown
# T4 sequence: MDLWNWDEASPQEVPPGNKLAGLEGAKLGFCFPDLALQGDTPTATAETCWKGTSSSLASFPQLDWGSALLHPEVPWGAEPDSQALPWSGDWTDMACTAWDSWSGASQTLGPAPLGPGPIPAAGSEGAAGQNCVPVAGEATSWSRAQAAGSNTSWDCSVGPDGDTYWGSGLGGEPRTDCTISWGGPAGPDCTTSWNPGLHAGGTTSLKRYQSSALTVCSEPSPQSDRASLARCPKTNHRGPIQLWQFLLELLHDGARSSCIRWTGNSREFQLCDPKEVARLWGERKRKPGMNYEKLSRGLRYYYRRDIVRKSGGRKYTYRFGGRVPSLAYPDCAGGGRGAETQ
# In short: as §1
# ELF3 = target: T5, ELF3 (Homo sapiens, UniProt P78545 1-371); conditions: protein: recombinant; tags: N-terminal GST; dsDNA, one strand shown
# T5 sequence: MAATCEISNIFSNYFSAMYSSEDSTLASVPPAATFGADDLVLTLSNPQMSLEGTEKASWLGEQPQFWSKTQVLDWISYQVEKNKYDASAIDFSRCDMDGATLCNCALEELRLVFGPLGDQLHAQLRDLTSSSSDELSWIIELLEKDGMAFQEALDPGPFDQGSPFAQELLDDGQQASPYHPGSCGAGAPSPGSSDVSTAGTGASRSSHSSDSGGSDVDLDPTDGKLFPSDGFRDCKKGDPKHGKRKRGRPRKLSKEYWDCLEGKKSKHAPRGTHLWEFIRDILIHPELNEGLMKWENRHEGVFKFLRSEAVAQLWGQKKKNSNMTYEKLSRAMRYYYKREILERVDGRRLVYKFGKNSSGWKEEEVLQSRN
# In short: as §1
# CRX = CRX (Homo sapiens, UniProt O43186 1-299); conditions: protein: recombinant; tags: N-terminal GST; dsDNA, one strand shown
# Sequence of CRX (O43186 whole entry): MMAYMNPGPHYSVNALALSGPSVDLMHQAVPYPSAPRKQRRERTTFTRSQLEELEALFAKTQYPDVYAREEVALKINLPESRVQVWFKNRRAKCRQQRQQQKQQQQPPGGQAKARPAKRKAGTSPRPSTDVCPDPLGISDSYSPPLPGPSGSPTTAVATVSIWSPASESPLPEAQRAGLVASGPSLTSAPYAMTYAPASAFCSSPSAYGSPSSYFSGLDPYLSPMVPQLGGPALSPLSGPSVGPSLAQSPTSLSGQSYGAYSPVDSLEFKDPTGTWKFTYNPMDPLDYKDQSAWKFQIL
# In short: as §1
# ETV1 = ETV1 (Homo sapiens, UniProt P50549 1-477); conditions: protein: recombinant; tags: N-terminal GST; dsDNA, one strand shown
# Sequence of ETV1 (P50549 whole entry): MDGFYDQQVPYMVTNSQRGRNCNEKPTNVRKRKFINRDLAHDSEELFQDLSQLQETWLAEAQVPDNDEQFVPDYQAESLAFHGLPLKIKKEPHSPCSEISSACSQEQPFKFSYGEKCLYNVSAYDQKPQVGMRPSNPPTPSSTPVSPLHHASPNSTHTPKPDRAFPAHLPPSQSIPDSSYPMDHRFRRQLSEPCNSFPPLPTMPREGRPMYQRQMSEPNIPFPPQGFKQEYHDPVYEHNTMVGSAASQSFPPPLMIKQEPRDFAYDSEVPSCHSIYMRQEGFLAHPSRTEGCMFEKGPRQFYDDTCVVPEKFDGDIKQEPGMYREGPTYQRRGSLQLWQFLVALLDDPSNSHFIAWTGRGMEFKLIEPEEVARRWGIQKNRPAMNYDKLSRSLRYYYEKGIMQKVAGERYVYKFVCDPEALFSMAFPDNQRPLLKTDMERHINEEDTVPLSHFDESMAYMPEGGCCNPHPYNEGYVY
# In short: as §1
# ERF = target: T6, ERF (Homo sapiens, UniProt P50548 1-548); conditions: protein: recombinant; tags: N-terminal GST; dsDNA, one strand shown
# T6 sequence: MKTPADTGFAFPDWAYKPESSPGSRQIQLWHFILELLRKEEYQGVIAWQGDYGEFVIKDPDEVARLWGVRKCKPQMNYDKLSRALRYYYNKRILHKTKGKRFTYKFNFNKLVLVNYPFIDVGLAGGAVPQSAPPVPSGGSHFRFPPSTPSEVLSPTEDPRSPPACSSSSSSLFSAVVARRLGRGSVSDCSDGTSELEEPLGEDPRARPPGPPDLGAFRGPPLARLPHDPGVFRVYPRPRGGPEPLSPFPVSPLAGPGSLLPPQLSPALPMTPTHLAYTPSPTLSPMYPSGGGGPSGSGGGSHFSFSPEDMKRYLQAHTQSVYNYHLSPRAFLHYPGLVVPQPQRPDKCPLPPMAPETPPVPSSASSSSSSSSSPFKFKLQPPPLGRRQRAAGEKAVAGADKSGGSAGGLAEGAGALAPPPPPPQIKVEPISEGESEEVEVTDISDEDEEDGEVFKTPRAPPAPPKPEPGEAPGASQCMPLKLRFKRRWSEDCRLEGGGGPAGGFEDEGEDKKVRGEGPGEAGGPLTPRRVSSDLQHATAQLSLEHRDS
# In short: as §1
# ETV3L = target: T7, ETV3L (Homo sapiens, UniProt Q6ZN32 1-361); conditions: protein: recombinant; tags: N-terminal GST; dsDNA, one strand shown
# T7 sequence: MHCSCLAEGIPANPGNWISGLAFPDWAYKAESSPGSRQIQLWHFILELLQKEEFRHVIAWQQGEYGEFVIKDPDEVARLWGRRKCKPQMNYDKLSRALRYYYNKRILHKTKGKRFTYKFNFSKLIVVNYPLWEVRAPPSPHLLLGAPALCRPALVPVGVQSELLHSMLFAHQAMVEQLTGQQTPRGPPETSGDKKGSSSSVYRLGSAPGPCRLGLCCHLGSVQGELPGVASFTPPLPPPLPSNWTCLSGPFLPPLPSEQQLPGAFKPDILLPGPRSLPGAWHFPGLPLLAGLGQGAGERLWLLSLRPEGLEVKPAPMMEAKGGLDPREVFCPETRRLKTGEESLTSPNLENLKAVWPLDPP
# In short: as §1
# ETS2 = target: T8, ETS2 (Homo sapiens, UniProt P15036 1-469); conditions: protein: recombinant; tags: N-terminal GST; dsDNA, one strand shown
# T8 sequence: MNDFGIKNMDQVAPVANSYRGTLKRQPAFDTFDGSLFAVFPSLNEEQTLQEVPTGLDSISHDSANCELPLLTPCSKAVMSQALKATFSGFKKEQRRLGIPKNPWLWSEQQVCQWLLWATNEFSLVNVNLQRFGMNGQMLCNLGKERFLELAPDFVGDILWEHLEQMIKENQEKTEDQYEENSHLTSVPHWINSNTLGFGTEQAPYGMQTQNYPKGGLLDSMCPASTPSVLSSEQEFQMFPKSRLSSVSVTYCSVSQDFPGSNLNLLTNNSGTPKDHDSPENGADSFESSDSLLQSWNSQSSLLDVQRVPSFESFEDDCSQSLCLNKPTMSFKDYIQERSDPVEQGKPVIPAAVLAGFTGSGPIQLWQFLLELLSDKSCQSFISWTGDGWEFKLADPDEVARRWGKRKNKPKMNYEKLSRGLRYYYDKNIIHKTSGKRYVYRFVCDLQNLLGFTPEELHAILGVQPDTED
# In short: as §1
# SPDEF = target: T9, SPDEF (Homo sapiens, UniProt O95238 1-335); conditions: protein: recombinant; tags: N-terminal GST; dsDNA, one strand shown
# T9 sequence: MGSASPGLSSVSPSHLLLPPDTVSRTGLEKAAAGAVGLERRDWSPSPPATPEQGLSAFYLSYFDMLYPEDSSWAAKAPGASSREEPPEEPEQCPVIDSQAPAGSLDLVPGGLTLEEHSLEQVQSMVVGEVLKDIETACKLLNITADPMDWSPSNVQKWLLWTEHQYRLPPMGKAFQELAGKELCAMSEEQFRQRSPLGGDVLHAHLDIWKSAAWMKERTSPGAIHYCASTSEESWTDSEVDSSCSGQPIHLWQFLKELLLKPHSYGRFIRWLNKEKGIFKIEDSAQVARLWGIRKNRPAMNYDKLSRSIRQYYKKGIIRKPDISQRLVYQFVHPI
# In short: as §1
# ETV7 = target: T10, ETV7 (Homo sapiens, UniProt Q9Y603 1-341); conditions: protein: recombinant; tags: N-terminal GST; dsDNA, one strand shown
# T10 sequence: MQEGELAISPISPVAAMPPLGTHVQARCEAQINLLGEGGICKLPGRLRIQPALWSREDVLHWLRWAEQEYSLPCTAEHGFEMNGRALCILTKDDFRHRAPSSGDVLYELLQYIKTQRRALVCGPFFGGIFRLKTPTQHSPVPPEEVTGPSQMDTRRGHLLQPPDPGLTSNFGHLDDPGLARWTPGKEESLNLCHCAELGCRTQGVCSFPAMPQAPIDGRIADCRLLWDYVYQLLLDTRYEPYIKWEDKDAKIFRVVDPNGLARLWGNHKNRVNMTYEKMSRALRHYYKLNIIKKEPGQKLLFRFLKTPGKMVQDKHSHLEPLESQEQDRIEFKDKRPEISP
# In short: as §1
# ELF5 = target: T11, ELF5 (Homo sapiens, UniProt Q9UKW6-2 1-255); conditions: protein: recombinant; tags: N-terminal GST; dsDNA, one strand shown
# T11 sequence: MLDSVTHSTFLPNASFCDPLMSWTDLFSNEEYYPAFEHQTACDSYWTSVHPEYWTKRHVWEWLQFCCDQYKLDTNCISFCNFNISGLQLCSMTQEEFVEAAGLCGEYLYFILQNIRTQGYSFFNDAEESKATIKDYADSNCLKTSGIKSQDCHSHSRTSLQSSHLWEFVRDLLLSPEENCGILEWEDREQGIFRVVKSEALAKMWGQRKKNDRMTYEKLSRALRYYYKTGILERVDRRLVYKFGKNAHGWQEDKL
# In short: as §1
# ETV3 = target: T12, ETV3 (Homo sapiens, UniProt P41162-2 1-143); conditions: protein: recombinant; tags: N-terminal GST; dsDNA, one strand shown
# T12 sequence: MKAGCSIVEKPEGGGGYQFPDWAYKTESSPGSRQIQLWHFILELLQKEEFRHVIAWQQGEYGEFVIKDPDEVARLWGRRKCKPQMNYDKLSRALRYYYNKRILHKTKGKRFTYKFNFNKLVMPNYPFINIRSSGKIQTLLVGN
# In short: as §1
# ETV6 = ETV6 (Homo sapiens, UniProt P41212 1-452); conditions: protein: recombinant; tags: N-terminal GST; dsDNA, one strand shown
# Sequence of ETV6 (P41212 whole entry): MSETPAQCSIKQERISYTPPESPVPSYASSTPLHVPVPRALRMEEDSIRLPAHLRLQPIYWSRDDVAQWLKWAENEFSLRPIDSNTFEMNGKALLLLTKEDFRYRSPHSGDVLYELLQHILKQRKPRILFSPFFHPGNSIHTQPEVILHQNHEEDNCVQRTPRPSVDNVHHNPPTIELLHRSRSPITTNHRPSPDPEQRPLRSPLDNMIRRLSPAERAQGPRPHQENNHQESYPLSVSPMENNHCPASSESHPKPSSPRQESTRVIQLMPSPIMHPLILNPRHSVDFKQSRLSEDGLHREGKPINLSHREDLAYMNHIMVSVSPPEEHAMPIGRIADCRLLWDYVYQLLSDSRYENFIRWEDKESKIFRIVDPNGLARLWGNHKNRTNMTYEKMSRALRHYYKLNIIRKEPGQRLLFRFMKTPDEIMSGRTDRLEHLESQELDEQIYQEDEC
# In short: as §1
sequence,measurement,setting,value
TTACAA,binding signal,FEV,"1.12 fold enrichment (6-mer frequency, TF over GST control)"
same,binding signal,ETV5,"1.1 fold enrichment (6-mer frequency, TF over GST control)"
same,binding signal,HSF1,"1.31 fold enrichment (6-mer frequency, TF over GST control)"
same,binding signal,SPIC,"1.12 fold enrichment (6-mer frequency, TF over GST control)"
same,binding signal,ELF4,"1.12 fold enrichment (6-mer frequency, TF over GST control)"
same,binding signal,ELK4,"1.24 fold enrichment (6-mer frequency, TF over GST control)"
same,binding signal,ETV2,"1.09 fold enrichment (6-mer frequency, TF over GST control)"
same,binding signal,ELF3,"1.22 fold enrichment (6-mer frequency, TF over GST control)"
same,binding signal,CRX,"1.77 fold enrichment (6-mer frequency, TF over GST control)"
same,binding signal,ETV1,"1.18 fold enrichment (6-mer frequency, TF over GST control)"
same,binding signal,ERF,"1.23 fold enrichment (6-mer frequency, TF over GST control)"
same,binding signal,ETV3L,"1.1 fold enrichment (6-mer frequency, TF over GST control)"
same,binding signal,ETS2,"1.16 fold enrichment (6-mer frequency, TF over GST control)"
same,binding signal,SPDEF,"1.22 fold enrichment (6-mer frequency, TF over GST control)"
same,binding signal,ETV7,"1.11 fold enrichment (6-mer frequency, TF over GST control)"
same,binding signal,ELF5,"1.17 fold enrichment (6-mer frequency, TF over GST control)"
same,binding signal,ETV3,"1.08 fold enrichment (6-mer frequency, TF over GST control)"
same,binding signal,ETV6,"1.09 fold enrichment (6-mer frequency, TF over GST control)"
